{
  "source": "the supplement of paper PMC10382584",
  "about": "“Macrocyclization of linear molecules by deep learning to facilitate macrocyclic drug candidates discovery” (Nature Communications, 2023)",
  "data": [
    {"compound": "Cc1cnc(Nc2ccc(OCCN3CCCC3)cc2)nc1Nc1cccc(S(=O)(=O)NC(C)(C)C)c1 [Fedratinib]", "experiment": "percent of DMSO control binding (KINOMEscan); higher = weaker binding / less inhibition; extreme values may be limits of the assay", "settings": "concentration: 100 nM", "units": {"percent of DMSO control binding": "%"}, "values": [
      {"target": "EGFR(G719C) (UniProt P00533)", "percent of DMSO control binding": 100},
      {"target": "TNNI3K (UniProt Q59H18)", "sequence (Q59H18 whole entry)": "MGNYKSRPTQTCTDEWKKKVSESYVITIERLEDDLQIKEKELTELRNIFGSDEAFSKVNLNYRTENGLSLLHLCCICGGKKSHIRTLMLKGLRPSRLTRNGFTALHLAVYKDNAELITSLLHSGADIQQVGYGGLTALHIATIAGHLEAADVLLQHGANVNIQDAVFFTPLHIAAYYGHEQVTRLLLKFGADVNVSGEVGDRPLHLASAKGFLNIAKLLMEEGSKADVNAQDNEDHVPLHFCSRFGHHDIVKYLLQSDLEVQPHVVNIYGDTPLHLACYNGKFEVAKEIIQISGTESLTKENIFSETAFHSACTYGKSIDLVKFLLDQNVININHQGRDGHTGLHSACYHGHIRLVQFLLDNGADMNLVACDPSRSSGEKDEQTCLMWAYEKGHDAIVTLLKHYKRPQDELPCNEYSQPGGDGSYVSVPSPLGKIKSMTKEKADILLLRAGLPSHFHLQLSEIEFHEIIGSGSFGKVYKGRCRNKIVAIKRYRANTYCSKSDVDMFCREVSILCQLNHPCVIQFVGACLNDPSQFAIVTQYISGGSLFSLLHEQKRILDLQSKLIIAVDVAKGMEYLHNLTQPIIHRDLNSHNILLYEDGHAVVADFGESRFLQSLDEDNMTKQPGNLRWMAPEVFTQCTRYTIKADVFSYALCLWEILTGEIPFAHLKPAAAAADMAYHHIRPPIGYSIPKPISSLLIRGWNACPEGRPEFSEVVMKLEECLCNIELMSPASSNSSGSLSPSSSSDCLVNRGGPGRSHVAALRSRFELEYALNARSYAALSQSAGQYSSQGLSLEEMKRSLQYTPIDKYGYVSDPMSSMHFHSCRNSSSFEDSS", "percent of DMSO control binding": 97},
      {"target": "MLK3 (UniProt Q16584)", "percent of DMSO control binding": 100},
      {"target": "MEK2 (UniProt P36507)", "percent of DMSO control binding": 66},
      {"target": "ACVR2A (UniProt P27037)", "percent of DMSO control binding": 100},
      {"target": "MTOR (UniProt P42345)", "percent of DMSO control binding": 87},
      {"target": "ERBB4 (UniProt Q15303)", "percent of DMSO control binding": 100},
      {"target": "INSRR (UniProt P14616)", "sequence (P14616 whole entry)": "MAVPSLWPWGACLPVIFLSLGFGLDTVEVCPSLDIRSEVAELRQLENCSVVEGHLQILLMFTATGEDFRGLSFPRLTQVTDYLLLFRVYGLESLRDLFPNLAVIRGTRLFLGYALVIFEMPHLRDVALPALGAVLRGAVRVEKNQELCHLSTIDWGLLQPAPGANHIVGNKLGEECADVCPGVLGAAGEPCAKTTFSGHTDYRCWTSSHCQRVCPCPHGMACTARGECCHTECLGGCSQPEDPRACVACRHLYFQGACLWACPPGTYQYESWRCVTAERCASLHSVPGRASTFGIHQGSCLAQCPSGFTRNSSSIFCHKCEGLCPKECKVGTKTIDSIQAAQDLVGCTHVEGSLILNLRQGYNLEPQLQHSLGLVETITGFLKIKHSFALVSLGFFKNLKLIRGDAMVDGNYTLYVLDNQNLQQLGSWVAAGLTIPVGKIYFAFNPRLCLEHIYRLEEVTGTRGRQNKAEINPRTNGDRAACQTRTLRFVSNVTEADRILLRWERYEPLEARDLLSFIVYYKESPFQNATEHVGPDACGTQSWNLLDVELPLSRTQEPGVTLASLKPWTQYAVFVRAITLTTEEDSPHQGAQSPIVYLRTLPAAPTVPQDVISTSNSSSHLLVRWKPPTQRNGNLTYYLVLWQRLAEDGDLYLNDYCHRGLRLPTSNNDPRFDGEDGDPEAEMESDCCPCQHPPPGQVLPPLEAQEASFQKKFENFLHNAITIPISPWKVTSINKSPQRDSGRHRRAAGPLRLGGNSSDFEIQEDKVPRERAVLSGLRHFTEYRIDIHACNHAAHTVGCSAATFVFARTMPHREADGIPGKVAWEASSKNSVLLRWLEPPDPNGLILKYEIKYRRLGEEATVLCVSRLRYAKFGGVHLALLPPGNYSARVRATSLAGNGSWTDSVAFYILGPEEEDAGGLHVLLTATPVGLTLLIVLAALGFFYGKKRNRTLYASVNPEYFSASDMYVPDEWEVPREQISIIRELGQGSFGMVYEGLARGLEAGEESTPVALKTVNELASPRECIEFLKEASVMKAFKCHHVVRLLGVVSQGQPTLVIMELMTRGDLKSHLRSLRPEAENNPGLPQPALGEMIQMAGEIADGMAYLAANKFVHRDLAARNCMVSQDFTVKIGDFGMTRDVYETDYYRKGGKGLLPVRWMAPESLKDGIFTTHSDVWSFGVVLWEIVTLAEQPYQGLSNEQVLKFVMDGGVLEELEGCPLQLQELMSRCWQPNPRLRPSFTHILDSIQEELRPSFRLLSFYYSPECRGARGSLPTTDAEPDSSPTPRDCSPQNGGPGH", "percent of DMSO control binding": 100},
      {"target": "STK36 (UniProt Q9NRP7)", "percent of DMSO control binding": 100},
      {"target": "p38-alpha (UniProt Q16539)", "percent of DMSO control binding": 78},
      {"target": "EGFR(G719S) (UniProt P00533)", "percent of DMSO control binding": 99},
      {"target": "FLT4 (UniProt P35916)", "percent of DMSO control binding": 100},
      {"target": "MET(M1250T) (UniProt P08581)", "percent of DMSO control binding": 94},
      {"target": "MLK1 (UniProt P80192)", "sequence (P80192 whole entry, looked up)": "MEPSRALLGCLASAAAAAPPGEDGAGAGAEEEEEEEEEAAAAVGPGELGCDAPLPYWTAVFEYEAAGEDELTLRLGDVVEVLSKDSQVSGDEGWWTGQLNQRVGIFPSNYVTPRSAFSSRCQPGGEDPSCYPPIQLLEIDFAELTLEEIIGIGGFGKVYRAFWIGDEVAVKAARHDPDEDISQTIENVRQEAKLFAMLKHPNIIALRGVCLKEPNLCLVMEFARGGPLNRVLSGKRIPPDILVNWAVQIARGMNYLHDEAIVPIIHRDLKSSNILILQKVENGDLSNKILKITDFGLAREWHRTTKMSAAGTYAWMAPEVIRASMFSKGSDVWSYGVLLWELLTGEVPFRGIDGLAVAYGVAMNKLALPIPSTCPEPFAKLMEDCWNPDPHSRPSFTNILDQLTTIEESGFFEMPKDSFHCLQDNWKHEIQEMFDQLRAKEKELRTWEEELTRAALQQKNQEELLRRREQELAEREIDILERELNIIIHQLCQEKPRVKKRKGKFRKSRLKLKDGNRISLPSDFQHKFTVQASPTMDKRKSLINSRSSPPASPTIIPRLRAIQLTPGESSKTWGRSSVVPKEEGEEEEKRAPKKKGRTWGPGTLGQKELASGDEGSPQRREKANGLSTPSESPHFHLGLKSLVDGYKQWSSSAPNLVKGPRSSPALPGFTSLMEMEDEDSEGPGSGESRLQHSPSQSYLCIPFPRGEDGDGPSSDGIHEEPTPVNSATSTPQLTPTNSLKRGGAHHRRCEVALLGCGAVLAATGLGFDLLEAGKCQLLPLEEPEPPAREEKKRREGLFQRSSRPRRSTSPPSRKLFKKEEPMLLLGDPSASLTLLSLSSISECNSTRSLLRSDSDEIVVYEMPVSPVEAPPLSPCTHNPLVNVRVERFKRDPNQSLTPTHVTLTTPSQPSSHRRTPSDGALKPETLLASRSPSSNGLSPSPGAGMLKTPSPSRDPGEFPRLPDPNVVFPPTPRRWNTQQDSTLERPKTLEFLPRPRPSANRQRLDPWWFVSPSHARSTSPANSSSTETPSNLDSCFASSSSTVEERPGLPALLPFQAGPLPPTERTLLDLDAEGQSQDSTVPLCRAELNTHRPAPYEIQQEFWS", "percent of DMSO control binding": 96},
      {"target": "NEK5 (UniProt Q6P3R8)", "percent of DMSO control binding": 94},
      {"target": "PRKCQ (UniProt Q04759)", "percent of DMSO control binding": 100},
      {"target": "ROCK1 (UniProt Q13464)", "percent of DMSO control binding": 40},
      {"target": "LTK (UniProt P29376)", "sequence (P29376 whole entry)": "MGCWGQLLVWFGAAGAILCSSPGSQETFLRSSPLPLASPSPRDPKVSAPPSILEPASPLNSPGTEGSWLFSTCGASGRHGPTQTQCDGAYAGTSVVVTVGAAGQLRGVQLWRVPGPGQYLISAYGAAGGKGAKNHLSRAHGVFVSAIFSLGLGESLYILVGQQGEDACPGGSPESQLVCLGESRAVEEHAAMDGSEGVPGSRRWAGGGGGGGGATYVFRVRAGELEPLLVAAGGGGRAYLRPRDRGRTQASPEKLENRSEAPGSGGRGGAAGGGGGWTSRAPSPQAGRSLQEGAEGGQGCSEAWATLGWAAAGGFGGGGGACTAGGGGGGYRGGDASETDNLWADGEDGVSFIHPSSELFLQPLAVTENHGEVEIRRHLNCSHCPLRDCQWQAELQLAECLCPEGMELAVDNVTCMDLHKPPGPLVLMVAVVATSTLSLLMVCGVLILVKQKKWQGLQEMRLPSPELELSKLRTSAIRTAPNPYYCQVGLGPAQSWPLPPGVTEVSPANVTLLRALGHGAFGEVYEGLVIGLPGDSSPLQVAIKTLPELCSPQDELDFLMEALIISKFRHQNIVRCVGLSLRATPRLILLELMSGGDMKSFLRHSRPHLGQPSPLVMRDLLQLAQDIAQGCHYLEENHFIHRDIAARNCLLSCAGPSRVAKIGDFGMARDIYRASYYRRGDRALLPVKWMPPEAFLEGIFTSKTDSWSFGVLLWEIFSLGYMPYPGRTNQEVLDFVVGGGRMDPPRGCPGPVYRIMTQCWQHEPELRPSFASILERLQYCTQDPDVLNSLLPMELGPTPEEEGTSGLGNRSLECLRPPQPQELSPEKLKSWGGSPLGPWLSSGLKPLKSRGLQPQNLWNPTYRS", "percent of DMSO control binding": 100},
      {"target": "LATS2 (UniProt Q9NRM7)", "percent of DMSO control binding": 89},
      {"target": "EPHA1 (UniProt P21709)", "percent of DMSO control binding": 60},
      {"target": "WEE2 (UniProt P0C1S8)", "percent of DMSO control binding": 100},
      {"target": "PIK4CB (UniProt Q9UBF8)", "sequence (Q9UBF8 whole entry, looked up)": "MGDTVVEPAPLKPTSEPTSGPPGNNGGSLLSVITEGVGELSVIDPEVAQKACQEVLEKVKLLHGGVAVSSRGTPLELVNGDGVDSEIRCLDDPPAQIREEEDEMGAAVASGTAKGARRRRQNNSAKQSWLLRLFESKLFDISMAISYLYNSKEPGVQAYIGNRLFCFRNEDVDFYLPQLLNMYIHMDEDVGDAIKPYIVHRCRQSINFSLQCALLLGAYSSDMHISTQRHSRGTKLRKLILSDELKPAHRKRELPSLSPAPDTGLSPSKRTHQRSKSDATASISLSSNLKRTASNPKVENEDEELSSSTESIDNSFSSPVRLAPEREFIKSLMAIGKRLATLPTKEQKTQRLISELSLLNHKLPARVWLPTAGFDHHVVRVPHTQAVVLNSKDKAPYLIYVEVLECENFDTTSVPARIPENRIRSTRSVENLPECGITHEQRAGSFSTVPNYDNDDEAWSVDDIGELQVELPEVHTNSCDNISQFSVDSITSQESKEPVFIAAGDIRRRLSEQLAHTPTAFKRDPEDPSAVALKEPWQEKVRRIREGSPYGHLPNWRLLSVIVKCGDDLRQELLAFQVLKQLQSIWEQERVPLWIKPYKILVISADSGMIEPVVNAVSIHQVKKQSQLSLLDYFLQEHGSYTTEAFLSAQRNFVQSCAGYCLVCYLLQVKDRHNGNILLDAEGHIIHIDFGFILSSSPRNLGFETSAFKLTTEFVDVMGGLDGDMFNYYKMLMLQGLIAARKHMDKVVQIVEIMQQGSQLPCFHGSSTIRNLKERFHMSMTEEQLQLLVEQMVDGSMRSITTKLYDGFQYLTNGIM", "percent of DMSO control binding": 97},
      {"target": "CDKL2 (UniProt Q92772)", "percent of DMSO control binding": 100},
      {"target": "RSK3(Kin.Dom.1-N-terminal)", "percent of DMSO control binding": 100},
      {"target": "PIP5K1C (UniProt O60331)", "percent of DMSO control binding": 100},
      {"target": "RPS6KA5(Kin.Dom.1-N-terminal) (UniProt O75582)", "percent of DMSO control binding": 100},
      {"target": "CTK (UniProt P42679)", "percent of DMSO control binding": 74},
      {"target": "JAK1(JH2domain-pseudokinase) (UniProt P23458)", "percent of DMSO control binding": 80},
      {"target": "TTK (UniProt P33981)", "percent of DMSO control binding": 75},
      {"target": "PAK7 (UniProt Q9P286)", "percent of DMSO control binding": 100},
      {"target": "FGFR3(G697C) (UniProt P22607)", "percent of DMSO control binding": 78},
      {"target": "OSR1 (UniProt O95747)", "percent of DMSO control binding": 91},
      {"target": "ZAK (UniProt Q9NYL2)", "percent of DMSO control binding": 81},
      {"target": "PRKG1 (UniProt Q13976)", "percent of DMSO control binding": 100},
      {"target": "EGFR(T790M) (UniProt P00533)", "percent of DMSO control binding": 100},
      {"target": "SGK3 (UniProt Q96BR1)", "percent of DMSO control binding": 91},
      {"target": "SgK110 (UniProt P0C264)", "percent of DMSO control binding": 100},
      {"target": "CAMKK2 (UniProt Q96RR4)", "percent of DMSO control binding": 100}
    ]}
  ]
}
